# Compound activity deposited in PubChem BioAssay by several laboratories.
# CYP2C9 inhib: blocks human cytochrome P450 2C9; P11712; 96,000 tested, 20% active; inhibition, % at 5 µM; CYP2C9 Supersomes, luciferin-H conversion, luminescence;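 active means blocking of liver enzyme CYP2C9 beyond about 50% at 5 µM, limit read from the data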
# Target sequence (P11712 whole entry, looked up): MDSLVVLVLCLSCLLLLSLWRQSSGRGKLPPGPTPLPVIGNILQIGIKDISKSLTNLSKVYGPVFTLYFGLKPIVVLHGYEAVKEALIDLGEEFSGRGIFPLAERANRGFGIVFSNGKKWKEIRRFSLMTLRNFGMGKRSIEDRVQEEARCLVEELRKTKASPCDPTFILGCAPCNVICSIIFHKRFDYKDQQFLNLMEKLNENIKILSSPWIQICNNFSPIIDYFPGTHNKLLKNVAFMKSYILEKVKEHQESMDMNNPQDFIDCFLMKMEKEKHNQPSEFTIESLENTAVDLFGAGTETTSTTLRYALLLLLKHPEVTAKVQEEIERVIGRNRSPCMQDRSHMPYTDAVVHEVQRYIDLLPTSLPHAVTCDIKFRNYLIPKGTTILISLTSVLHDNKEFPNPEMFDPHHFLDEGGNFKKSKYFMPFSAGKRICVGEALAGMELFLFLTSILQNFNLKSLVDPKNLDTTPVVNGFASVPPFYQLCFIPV
# cytoskel mod: modifiers of cytoskeleton assembly. HUVEC TNFa F-actin phalloidin imaging, high content. inhibition, % at 2 µM. 91,000 tested, 0.18% active;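 active means inhibition above the batch mean plus 3 SD and confirmed as a hit by visual image inspection, cut at about 30% in these data, passing the limit was not always enough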
# CYP2C19 act: cytochrome P450 2C19 (human) activation. P33261. recombinant CYP2C19, luciferin-H EGE luminescence; stronger effect = higher value; 0 = fully inhibited enzyme, 1 = untreated enzyme. activation factor at 5 µM. 96,000 tested, under 10 active. AID 1025;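 active means activation factor of at least 2 at 5 µM in the primary screen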;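 further: 0 = wells with 2.5 mM tranylcypromine and 1 = vehicle-only wells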
# E-sel TNF inh: blocks E-selectin expression induced by TNF alpha. 120,000 tested, 0.71% active. AID 1246. HUVEC TNFa-induced E-selectin immunofluorescence, high content. inhibition, % at 2 µM;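 active means inhibition above the batch mean plus 3 SD, and confirmed as a hit on visual image review, cut at about 43% in these data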;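 further: 0% = TNF-stimulated DMSO wells and 100% = unstimulated control wells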
# CYP2C19 inh: inhibitors of human CYP2C19; inhibition, % at 5 µM; 96,000 tested, 21% active; P33261; CYP2C19 Supersomes, luciferin-H EGE luminescence, 30 min;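 active means CYP2C19 inhibition above a set limit at 5 µM in the primary screen, cut at about 50% in these data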;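 further: plate controls were negative control wells for no effect and 2.5 mM tranylcypromine positive control for full effect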
# CYP2C9 activ: activators of human CYP2C9; recombinant CYP2C9, luciferin-H conversion, luminescence; stronger effect = higher value; factor 1 = untreated enzyme, 0 = blocked; activation factor at 5 µM; 96,000 tested, 1.4% active; AID 1024;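 active means activation factor of 2 or more for CYP2C9 at a 5 µM dose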;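 further: 0 = sulfaphenazole-blocked wells and 1 = vehicle-only wells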
# * = called active by the depositor; x = no result shown. Shown are actives, neighbours in structure and some others; about 22% of the full set was active somewhere.
SMILES,CYP2C9 inhib,cytoskel mod,CYP2C19 act,E-sel TNF inh,CYP2C19 inh,CYP2C9 activ
CCCNC(=O)NC(=O)CSc1nnc(-c2ccncc2)n1CC,28,-10,0.1,23,95*,0.7
COc1ccccc1N1CCN(C(=O)C2C3C=CC4(CN(Cc5ccccc5Cl)C(=O)C24)O3)CC1 (stereo not drawn),-11,-31,1,17,-5,1.1
Cc1cccc(C)c1OCC(=O)Nn1c(C)nc2ccccc2c1=O,64*,6,0.9,x,6,0.4
Fc1ccc(F)c(C2=NNC(=Nc3ccccc3F)SC2)c1,x,x,x,-11,x,x
CCN1C(=O)C2(Nc3ccccc3-c3nc4ccccc4n32)c2cc(OC)ccc21 (stereo not drawn),69*,-63,0.7,x,34,0.3
COc1ccc(N(C(=O)c2ccco2)S(=O)(=O)c2cccs2)cc1,50*,-8,0.7,12,35,0.5
CN(CC(=O)Nc1cccc2ccccc12)c1ccc(S(=O)(=O)N2CCOCC2)cn1,20,0,1.1,20,-15,0.8
O=C(O)C1CCCN1S(=O)(=O)c1cccs1 (stereo not drawn),10,-10,0.7,2,32,0.9
O=C(COc1ccc(Br)cc1Cl)NC1CCCCC1,x,x,x,-5,x,x
COc1ccccc1CNC(=O)CSc1nc2nc(C)cc(C)n2n1,-32,0,1.1,-2,-7,1.3
C(#CCN1CCOCC1)COCCCOC(c1ccccc1)c1ccccc1,70*,6,0.4,-1,59*,0.3
CC(=O)N/N=C(\C)CC(=O)Nc1ccc2c(c1)OCCO2,x,x,x,28,x,x
Cc1noc2ncnc(Oc3ccc(C(C)(C)C)cc3)c12,x,x,x,-11,x,x
COc1ccc(CC(=O)NC(CC(=O)O)c2cccc([N+](=O)[O-])c2)cc1 (stereo not drawn),x,x,x,-15,x,x
CCn1c(CSCc2ccc(F)cc2)nnc1SCC(=O)NCc1ccccc1,42,0,0.6,-15,41,0.6
COc1cc(C)nc(Oc2ccc(OCCOc3ccc(C)cc3)nn2)n1,48,-74,0.6,-21,35,0.5
Cc1nnc(NC(=O)c2ccccc2Br)s1,55*,x,0.9,-31,5,0.4
CCOc1ccc2[nH]c(=O)c(CN(Cc3nnnn3Cc3ccco3)C3CCCCC3)cc2c1,25,-20,0.3,7,70*,0.8
O=C(COc1ccc2ccccc2c1)NN1C(=O)c2ccccc2C1=O,x,x,x,-13,x,x
CCOC1=NN(c2ccc(Cl)cc2)C(=O)/C1=C\N(C)C,x,x,x,12,x,x
COc1ccc(NC(=O)CN2c3cccc4cccc(c34)S2(=O)=O)c(OC)c1,37,-9,0.1,9,91*,0.6
Cn1nnnc1SCCNCc1cccnc1,29,4,0.8,x,18,0.7
Cc1ccc2[nH]c(=O)c(CN(CCc3ccccc3)Cc3nnnn3CC3CCCO3)cc2c1 (stereo not drawn),x,7,x,0,x,x
O=C(c1cc(-c2ccncc2)nc2ccc(Br)cc12)N1CCN(c2ccccn2)CC1,98*,84*,0.2,-18,79*,0
Cc1ccc(C(c2nnnn2Cc2cccs2)N2CCN(C(=O)c3ccco3)CC2)cc1 (stereo not drawn),48,9,0.3,x,71*,0.5
SMILES,CYP2C9 inhib,cytoskel mod,CYP2C19 act,E-sel TNF inh,CYP2C19 inh,CYP2C9 activ
Cc1ccc(NS(=O)(=O)c2ccc(OCC(=O)NCc3ccco3)cc2)cc1,85*,17,0.3,-10,75*,0.1
COc1ccc(CC(=O)OCc2cc3cccc(C)c3[nH]c2=O)cc1,1,-10,1,x,-1,1
Cc1ccccc1-n1c(=O)cc(N2CC(C)OC(C)C2)[nH]c1=O (stereo not drawn),12,2,1,x,1,0.9
CCOC(=O)c1c(N)sc(C(=O)Nc2ccc3c(c2)OCO3)c1C,84*,x,0,9,98*,0.2
O=C(NCCc1csc(-c2cccnc2)n1)c1cccc2ccccc12,86*,10,0.2,7,79*,0.1
COc1ccc(N(CC(=O)Nc2ccc3c(c2)OCO3)S(C)(=O)=O)c(OC)c1,69*,-14,0.8,64*,16,0.3
CCCN(CCC)C(=O)Cn1c(=O)n(CCCCC(=O)NCc2ccco2)c(=O)c2ccccc21,69*,-14,0.7,0,30,0.3
CCn1c(C(=O)N2CCc3ccccc3C2)cc2sccc21,-13,-11,0.4,-5,63*,1.1
CCCN(CCC)CCNC(=O)Cn1cnc2sc(C)c(S(=O)(=O)N3CCOCC3)c2c1=O,x,8,x,-2,x,x
CCOc1ccccc1CN1CCN(S(=O)(=O)CC)CC1,9,0,0.6,-5,38,0.9
CNc1nc(C)c(C#N)c(-c2ccccc2)c1C(C)=O,33,2,0.5,17,55*,0.7
CC1CCCCN1S(=O)(=O)c1ccc(C(=O)Nc2sccc2C(N)=O)cc1 (stereo not drawn),97*,5,1.1,-25,-6,0
Cc1ccc(NC(=O)CSc2nnc(NC(=O)CN3CCOCC3)s2)cc1,10,-5,0.4,-22,57*,0.9
CCOC(=O)C1=C(C)N(C)C(C)=C(C(=O)OCC)C1c1ccccc1,x,-1,x,8,x,x
COc1ccc(C)cc1NS(=O)(=O)c1cccc2nonc12,15,x,0.1,-20,92*,0.9
C/C(=N\N1CCN(C2c3ccccc3-c3ccccc32)CC1)c1ccncc1,52*,-8,0.2,-37,77*,0.5
CCCn1c(C)cc(C(=O)COC(=O)c2ccc(Cl)c(S(=O)(=O)N3CCCC3)c2)c1C,-71,x,0.5,-9,47,1.7
CCOc1cc(S(=O)(=O)Nc2ccccc2CC)ccc1Cl,-85,-3,0.2,1,82*,1.8
Cn1c(=O)oc2cc(S(=O)(=O)Nc3ccc(Cl)cc3F)ccc21,x,x,x,15,x,x
Cn1cc(SCC(=O)O)c2ccccc21,3,5,1,19,3,1
CN(C)S(=O)(=O)NC(c1ccccc1)c1ccccc1,60*,-1,0.2,-19,83*,0.4
O=C(CSc1ccc2c(c1)OCCO2)NCCc1ccc(Cl)cc1Cl,x,x,x,20,x,x
Cc1nc2oc(C(=O)c3ccc(Br)cc3)c(N)c2c2c1COC(C)(C)C2,20,-30,1.1,x,-9,0.8
c1ccc2c(c1)Nc1nccnc1S2,x,x,x,-15,x,x
COc1ccc(NS(=O)(=O)c2ccc(N3C(=O)CCC3=O)cc2)cc1,70*,x,0.1,20,86*,0.3
